17 molecules from PubChem BioAssay (Tox21) can be followed below.

Where “and” joins values, the source holds several entries; their conditions need not be identical. Identical values can stand only once. Values without a mark were called inactive. Results filed as inconclusive are left out. Calls of active or inactive are those of the source. Unless noted, the call rests on the fitted dose curve; in most records, active means well fitted curve in the direction sought with a large enough effect in the repeat runs; inconclusive means weak or mixed curves; inactive means no such curve, though single readings can be large; an effect the other way counts as inactive or inconclusive.

The target of assay [1] is Thyrotropin-releasing hormone receptor (Homo sapiens) (UniProt P34981). The assay can be described thus: qHTS assay to identify small molecule agonists of the thyrotropin-releasing hormone receptor (TRHR) signaling pathway (AID 1346891; calls by dose curve;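 further: HEK293 cells expressing TRHR with calcium dye readout; series mostly up to about 58 µM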). An outline of the steps:
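Kinetic fluorescence (3 min, 1 s intervals) reported intracellular calcium after compound transfer onto TRHR-Hek293 cells pre-loaded with dye for 2 h at 37 °C.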

Assay [2] can be described thus: Caspase-3/7 induction in HepG2 cells by small molecules, qHTS assay (AID 1346978). Further: nearly all actives have a fitted effect of over 15% in size. An outline of the steps: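 Wild-type HepG2 cells, 2,000/well, settled 5 hr at 37 C and 5% CO2, then compound-treated for 17 hr; caspase-3/7 activity read by luminescent Caspase-Glo 3/7 after 30 min at room temperature.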
The nature of assay [3]: Caspase-3/7 induction in CHO-K1 cells by small molecules, qHTS assay (AID 1346980). Further: nearly all actives have a fitted effect of over 15% in size. An outline of the steps:
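Wild-type CHO-K1 cells exposed to compounds for 17hr at 37 C, 5% CO2. Caspase-3/7 activity then measured by Caspase-Glo 3/7 luminescence after 30min at room temperature.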

Assay [4] can be described thus: Caspase-3/7 induction in HepG2 cells by small molecules, qHTS cell viability counter screen (AID 1346981). Further: nearly all actives have a fitted effect of over 30% in size. Further: potency means the concentration at half of the fitted maximal effect. An outline of the steps: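 Wild-type HepG2 cells (2,000/well) were allowed to settle for 5 hr at 37 C, 5% CO2, then dosed with compounds in DMSO by pin transfer. After 16 hr at 37 C, CellTiter-Fluor was added and fluorescence read 1 hr later.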
The target in assay [5] is Cytochrome P450 2D6 (Homo sapiens) (UniProt P10635). The assay can be described thus: Cytochrome P450 Family 2 Subfamily D Member 6 (CYP2D6) small molecule antagonists: luciferase reporter qHTS assay (AID 1671196). Further: nearly all actives have a fitted effect of over 50% in size. Further: potency means the concentration at half of the fitted maximal effect. An outline of the steps:
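CYP2D6 enzyme–substrate mix was held with compound for 10 min at room temperature, then NADPH regeneration solution was added and the reaction ran 1 h at room temperature. Luciferin product was detected by luminescence after 20 min with detection reagent.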

In assay [6] the target is Cytochrome P450 2C19 (Homo sapiens) (UniProt P33261). The assay can be described thus: Cytochrome P450 Family 2 Subfamily C Member 19 (CYP2C19) small molecule antagonists: luciferase reporter qHTS assay (AID 1671197). Further: nearly all actives have a fitted effect of over 65% in size. Further: potency means the concentration at half of the fitted maximal effect. An outline of the steps: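 Enzyme-substrate mix with proluciferin substrate (P450-Glo CYP2C19 system) preincubated with compounds 10 min at room temperature; NADPH regeneration solution added, 37C for 1 h; detection reagent stops reaction, luminescence read after 20 min. Ketoconazole positive control.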

The target in assay [7] is Cytochrome P450 1A2 (Homo sapiens) (UniProt P05177). The assay can be described thus: Cytochrome P450 Family 1 Subfamily A Member 2 (CYP1A2) small molecule antagonists: luciferase reporter qHTS assay (AID 1671199). Further: nearly all actives have a fitted effect of over 50% in size. Further: potency means the concentration at half of the fitted maximal effect. An outline of the steps:
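Human CYP1A2 activity measured with a P450-Glo proluciferin substrate; compounds in DMSO preincubated 10 min at room temperature with enzyme-substrate mix, then NADPH regeneration system added for 1 h. Luciferin detection reagent, 20 min, luminescence read.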

Assay [8] has as its target Voltage-gated inwardly rectifying potassium channel KCNH2 (Homo sapiens) (UniProt Q12809). In words: Human Ether-a-go-go-Related Gene (hERG) channel small molecule antagonists: fluorescence cell-based qHTS assay (AID 1671200). Further: nearly all actives have a fitted effect of over 50% in size. Further: potency means the concentration at half of the fitted maximal effect. An outline of the steps: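 First, 1000 cells per well are seeded and cultured overnight at 37 C. Next, FluxOR II dye is loaded for 1 h at room temperature, protected from light. After 10 more minutes, stimulus is added and fluorescence is read.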

Assay [9] in a line: Human pregnane X receptor (PXR) small molecule agonists, qHTS cell viability counter screen (AID 1346977). Further: nearly all actives have a fitted effect of over 50% in size. An outline of the steps:
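HepG2 cells stably carrying the PXR-Luc reporter are cultured with 5% charcoal-stripped FBS and treated with compounds for 24hr. CellTiter-Fluor is added at 23hr and fluorescence is read after 1hr.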

Assay [10] is described as follows: Caspase-3/7 induction in CHO-K1 cells by small molecules, qHTS cell viability counter screen (AID 1346979). Further: nearly all actives have a fitted effect of over 35% in size. Further: potency means the concentration at half of the fitted maximal effect. An outline of the steps: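 Seeding: 1,500 CHO-K1 cells/well. Rest: 5hr, 37C. Treatment: compounds in DMSO, 16hr. Read: CellTiter-Fluor, 1hr, fluorescence.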
For assay [11], the target named is Nuclear receptor subfamily 1 group I member 2 (Homo sapiens) (UniProt O75469). The assay can be described thus: Human pregnane X receptor (PXR) small molecule agonists, qHTS assay (AID 1346982). Further: nearly all actives have a fitted effect of over 35% in size. An outline of the steps:
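PXR-Luc HepG2 cells (CYP3A4 promoter-driven luciferase) were seeded in medium with 5% charcoal-stripped FBS, left 5 hr at 37 C, then exposed to compounds in DMSO for 24 hr. Luminescence was read after ONE-Glo addition.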

Assay [12] deals with Cytochrome P450 2C9 (Homo sapiens) (UniProt P11712). In words: Cytochrome P450 Family 2 Subfamily C Member 9 (CYP2C9) small molecule antagonists: luciferase reporter qHTS assay (AID 1671198). Further: nearly all actives have a fitted effect of over 50% in size. Further: potency means the concentration at half of the fitted maximal effect. An outline of the steps: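 P450-Glo proluciferin substrate with CYP2C9 enzyme; 10 min RT preincubation, then NADPH regeneration 1 h at 37C; luciferin detection reagent 20 min RT, luminescence in relative luminescence units.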

The target of assay [13] is Cytochrome P450 3A4 (Homo sapiens) (UniProt P08684). The assay can be described thus: Cytochrome P450 Family 3 Subfamily A Member 4 (CYP3A4) small molecule antagonists: luciferase reporter qHTS assay (AID 1671201). Further: nearly all actives have a fitted effect of over 50% in size. Further: potency means the concentration at half of the fitted maximal effect. An outline of the steps: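 Enzyme and proluciferin substrate are mixed with test chemicals for 10 min, then NADPH regeneration system drives turnover for 1 h at room temperature. A detection reagent halts the reaction; luminescence after 20 min gives relative activity.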

Assay [14] deals with Nuclear receptor subfamily 1 group I member 2 (Rattus norvegicus) (UniProt Q9R1A7). The assay can be described thus: Rat pregnane X receptor (rPXR) activation by small molecules, qHTS assay (AID 1346983). Further: nearly all actives have a fitted effect of over 20% in size. Further: potency means the concentration at half of the fitted maximal effect. Particulars: rPXR luciferase reporter cells, One-Glo luminescence, 24 h; max activation: hits give high values. An outline of the steps: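 Cell-based rPXR activation assay: rPXR cells, 2,000 per well, rested 5hr at 37 C, then exposed to compounds in DMSO for 24 hr at 37 C. Luciferase activity read by One-Glo luminescence after 30 min at room temperature.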

The target of assay [15] is Nuclear receptor subfamily 1 group I member 2 (Homo sapiens) (UniProt O75469). In words: Human pregnane X receptor (PXR) activation by small molecules, qHTS assay (AID 1346985). Further: nearly all actives have a fitted effect of over 40% in size. An outline of the steps:
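DPX-2 cells (HepG2 co-transfected with a PXR response element and a CYP3A4-promoter luciferase construct) were seeded at 2,000 per well, rested 5 hr at 37C, then exposed to DMSO-dissolved compounds for 24 hr. Activation was read as luciferase luminescence.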
On the % scale 0 is the no-effect control and ±100 the full control effect.

Cytochrome P450 2C9 (Homo sapiens), sequence (P11712 whole entry, looked up): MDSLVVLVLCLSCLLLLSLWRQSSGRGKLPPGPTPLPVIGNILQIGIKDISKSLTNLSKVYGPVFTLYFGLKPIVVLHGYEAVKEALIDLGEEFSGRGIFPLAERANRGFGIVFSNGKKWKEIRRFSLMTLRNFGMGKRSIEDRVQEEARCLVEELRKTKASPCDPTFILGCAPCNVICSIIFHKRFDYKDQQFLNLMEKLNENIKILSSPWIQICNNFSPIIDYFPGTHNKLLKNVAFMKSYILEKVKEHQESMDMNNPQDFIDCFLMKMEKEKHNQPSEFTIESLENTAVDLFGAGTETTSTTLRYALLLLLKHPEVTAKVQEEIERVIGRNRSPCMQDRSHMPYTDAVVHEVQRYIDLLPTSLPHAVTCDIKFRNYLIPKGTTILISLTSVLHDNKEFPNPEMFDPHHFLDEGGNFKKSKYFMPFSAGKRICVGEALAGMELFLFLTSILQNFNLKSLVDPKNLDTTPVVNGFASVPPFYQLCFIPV
Cytochrome P450 2C19 (Homo sapiens), sequence (P33261 whole entry, looked up): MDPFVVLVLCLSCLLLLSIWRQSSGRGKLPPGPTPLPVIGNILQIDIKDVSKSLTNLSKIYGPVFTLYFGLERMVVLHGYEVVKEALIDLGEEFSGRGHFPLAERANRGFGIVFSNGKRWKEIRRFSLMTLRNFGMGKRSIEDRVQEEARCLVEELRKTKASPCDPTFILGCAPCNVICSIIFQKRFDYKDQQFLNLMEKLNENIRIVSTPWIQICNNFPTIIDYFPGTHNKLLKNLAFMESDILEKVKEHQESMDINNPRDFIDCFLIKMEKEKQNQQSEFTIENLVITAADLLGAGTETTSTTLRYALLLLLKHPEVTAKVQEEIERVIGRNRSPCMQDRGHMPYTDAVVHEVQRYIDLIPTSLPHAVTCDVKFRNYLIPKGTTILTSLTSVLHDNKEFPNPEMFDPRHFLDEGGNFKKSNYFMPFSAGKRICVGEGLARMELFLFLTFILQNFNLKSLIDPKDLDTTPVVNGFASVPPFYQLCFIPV
Cytochrome P450 1A2 (Homo sapiens), sequence (P05177 whole entry, looked up): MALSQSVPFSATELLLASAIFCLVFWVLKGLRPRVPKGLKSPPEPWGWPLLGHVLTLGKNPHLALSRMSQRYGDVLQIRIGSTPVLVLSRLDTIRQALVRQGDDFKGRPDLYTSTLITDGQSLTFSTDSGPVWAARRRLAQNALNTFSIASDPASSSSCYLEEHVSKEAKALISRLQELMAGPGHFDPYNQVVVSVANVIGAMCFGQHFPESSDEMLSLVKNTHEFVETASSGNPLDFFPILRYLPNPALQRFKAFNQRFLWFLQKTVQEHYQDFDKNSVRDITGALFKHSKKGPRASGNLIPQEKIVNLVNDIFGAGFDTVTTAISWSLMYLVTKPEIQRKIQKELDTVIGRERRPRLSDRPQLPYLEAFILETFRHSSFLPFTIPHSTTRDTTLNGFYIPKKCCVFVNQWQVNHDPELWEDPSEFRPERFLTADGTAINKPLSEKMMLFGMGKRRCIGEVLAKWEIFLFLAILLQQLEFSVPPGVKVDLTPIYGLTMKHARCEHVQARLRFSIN
Cytochrome P450 3A4 (Homo sapiens), sequence (P08684 whole entry, looked up): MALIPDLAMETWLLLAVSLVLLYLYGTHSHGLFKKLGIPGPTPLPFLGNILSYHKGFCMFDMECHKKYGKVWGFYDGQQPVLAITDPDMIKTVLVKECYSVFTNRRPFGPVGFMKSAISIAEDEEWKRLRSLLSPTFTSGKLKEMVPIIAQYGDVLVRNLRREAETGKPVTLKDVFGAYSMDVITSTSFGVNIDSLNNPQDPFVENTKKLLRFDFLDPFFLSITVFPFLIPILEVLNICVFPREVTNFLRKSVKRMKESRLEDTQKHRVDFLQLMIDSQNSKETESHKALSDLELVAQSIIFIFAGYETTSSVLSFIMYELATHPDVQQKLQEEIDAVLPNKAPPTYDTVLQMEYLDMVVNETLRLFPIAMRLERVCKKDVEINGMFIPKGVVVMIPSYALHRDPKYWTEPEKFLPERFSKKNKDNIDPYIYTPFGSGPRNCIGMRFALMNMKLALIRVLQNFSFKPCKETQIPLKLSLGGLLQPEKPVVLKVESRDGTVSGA
Voltage-gated inwardly rectifying potassium channel KCNH2 (Homo sapiens), sequence (Q12809 whole entry, looked up): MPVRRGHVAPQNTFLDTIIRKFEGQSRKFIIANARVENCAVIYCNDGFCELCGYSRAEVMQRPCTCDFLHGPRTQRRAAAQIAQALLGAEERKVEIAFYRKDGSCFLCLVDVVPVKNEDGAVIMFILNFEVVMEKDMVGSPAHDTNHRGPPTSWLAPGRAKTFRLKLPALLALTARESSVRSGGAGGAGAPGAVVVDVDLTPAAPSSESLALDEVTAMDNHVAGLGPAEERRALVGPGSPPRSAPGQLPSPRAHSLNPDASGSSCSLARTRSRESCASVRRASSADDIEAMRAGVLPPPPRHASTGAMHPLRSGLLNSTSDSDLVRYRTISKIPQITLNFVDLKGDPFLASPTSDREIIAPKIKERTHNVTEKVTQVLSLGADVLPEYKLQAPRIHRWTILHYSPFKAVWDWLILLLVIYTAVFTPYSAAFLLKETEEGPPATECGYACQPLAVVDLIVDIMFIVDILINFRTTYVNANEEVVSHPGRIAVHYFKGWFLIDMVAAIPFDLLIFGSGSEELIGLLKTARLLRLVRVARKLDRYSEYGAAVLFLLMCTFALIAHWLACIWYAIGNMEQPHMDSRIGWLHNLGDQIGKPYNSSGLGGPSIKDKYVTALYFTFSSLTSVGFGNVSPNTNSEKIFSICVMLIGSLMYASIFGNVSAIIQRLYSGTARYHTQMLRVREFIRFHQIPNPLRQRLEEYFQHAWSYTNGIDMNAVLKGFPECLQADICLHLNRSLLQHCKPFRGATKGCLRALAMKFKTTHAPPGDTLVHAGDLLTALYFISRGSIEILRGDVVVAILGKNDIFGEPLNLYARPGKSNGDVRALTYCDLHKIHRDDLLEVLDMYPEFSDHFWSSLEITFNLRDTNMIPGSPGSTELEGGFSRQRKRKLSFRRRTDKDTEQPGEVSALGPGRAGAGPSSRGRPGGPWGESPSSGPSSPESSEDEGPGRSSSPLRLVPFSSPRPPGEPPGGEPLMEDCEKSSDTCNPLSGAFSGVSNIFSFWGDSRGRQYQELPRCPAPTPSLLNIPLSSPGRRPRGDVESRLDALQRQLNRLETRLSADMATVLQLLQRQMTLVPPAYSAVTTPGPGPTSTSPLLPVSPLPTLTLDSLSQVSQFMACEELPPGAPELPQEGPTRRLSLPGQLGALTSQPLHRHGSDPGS
Thyrotropin-releasing hormone receptor (Homo sapiens), sequence (P34981 whole entry, looked up): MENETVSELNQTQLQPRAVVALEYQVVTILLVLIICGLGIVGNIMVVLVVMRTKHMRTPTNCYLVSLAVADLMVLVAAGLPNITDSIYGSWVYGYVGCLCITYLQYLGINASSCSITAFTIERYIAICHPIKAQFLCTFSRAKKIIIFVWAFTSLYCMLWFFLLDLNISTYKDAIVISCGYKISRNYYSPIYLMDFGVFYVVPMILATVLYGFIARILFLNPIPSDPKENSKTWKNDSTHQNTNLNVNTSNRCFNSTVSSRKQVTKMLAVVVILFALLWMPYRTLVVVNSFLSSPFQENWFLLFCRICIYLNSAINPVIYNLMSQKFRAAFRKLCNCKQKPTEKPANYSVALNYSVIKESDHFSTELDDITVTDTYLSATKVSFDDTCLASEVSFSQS
Nuclear receptor subfamily 1 group I member 2 (Homo sapiens), sequence (O75469 whole entry, looked up): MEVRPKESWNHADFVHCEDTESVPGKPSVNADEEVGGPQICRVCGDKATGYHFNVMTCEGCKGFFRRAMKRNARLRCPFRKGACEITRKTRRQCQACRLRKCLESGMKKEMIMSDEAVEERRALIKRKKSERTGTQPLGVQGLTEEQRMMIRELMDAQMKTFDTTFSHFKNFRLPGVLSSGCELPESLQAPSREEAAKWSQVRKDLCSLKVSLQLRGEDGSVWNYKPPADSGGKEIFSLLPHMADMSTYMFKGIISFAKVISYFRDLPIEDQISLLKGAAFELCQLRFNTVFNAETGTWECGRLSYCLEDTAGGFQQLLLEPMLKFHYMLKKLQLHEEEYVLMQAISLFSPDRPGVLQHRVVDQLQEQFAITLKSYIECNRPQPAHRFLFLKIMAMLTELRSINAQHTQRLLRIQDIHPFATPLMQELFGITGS
Cytochrome P450 2D6 (Homo sapiens), sequence (P10635 whole entry, looked up): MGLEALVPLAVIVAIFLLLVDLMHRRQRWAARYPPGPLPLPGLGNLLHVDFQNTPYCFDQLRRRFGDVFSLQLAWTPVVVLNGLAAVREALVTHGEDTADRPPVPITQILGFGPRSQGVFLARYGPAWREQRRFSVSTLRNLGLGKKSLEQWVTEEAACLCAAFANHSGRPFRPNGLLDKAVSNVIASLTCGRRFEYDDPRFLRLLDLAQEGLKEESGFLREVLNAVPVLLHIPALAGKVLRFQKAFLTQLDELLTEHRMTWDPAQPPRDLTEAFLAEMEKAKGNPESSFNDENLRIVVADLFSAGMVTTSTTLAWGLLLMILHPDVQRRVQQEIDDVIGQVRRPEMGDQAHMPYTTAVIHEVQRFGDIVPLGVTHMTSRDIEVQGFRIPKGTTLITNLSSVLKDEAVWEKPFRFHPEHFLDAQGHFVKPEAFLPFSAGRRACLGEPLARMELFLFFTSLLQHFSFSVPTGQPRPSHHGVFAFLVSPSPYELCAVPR
Nuclear receptor subfamily 1 group I member 2 (Rattus norvegicus), sequence (Q9R1A7 whole entry, looked up): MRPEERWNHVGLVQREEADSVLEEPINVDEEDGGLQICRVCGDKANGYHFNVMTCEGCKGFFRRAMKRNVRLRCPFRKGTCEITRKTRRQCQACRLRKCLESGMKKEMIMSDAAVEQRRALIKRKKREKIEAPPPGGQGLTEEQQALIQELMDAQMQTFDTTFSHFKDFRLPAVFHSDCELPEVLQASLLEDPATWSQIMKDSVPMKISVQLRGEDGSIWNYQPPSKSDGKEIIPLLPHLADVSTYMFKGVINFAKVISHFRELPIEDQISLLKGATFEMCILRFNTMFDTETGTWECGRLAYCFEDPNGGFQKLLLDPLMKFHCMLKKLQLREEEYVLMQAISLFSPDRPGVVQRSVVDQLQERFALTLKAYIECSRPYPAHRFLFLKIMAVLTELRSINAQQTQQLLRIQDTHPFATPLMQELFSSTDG

`CC(C)OC(=O)c1ccccc1C(=O)OC(C)C`: the outcome in assay [1] and in assay [3] was inactive. For the same molecule, the Potency result in assay [2], in assay [4], in [5] and in assay [8] was “inactive” throughout. In addition, the results for the Potency in assay [6] and in [7] were 79.6 µM (active) and 3.56 µM (active), respectively.
With `CC1CCCC(=O)C1=O` (stereo not given), the Potency entry in assay [9], in assay [2], in [10], in assay [4], in assay [11] and in [5] was “inactive” each time. In addition, the Potency result in [6], in [12], in assay [7], in assay [8] and in [13] was “inactive” in each case. Moreover, the molecule was classed as inactive in assay [3].
For the molecule `COc1ccc(C)cc1`, the Potency result in assay [9], in assay [2], in [10], in assay [4], in [11] and in assay [8] was “inactive” in each case. Further, the call in assay [3] was inactive. The Potency is 17.8 µM (active) in [5] and 79.6 µM (active) in assay [6].
For the molecule `CC1=C2[C@@H]([C@H](C)CC[C@H]2/C=C(\C)C(=O)O)[C@H](O)C1`, the Potency entry in assay [9], in assay [2], in assay [10], in assay [4], in assay [11] and in [6] was “inactive” each time. Further, the Potency entry in [12], in assay [7], in [8] and in [13] was “inactive” each time. In addition, in assay [3], the outcome was inactive.
For `CC(=O)C(C)=O`, the Potency entry in assay [9], in assay [2], in assay [10], in [4], in assay [11] and in assay [5] was “inactive” in each case. Also, the Potency entry in assay [6], in assay [12], in assay [7], in assay [8] and in [13] was “inactive” in each case. Moreover, the molecule was called inactive in assay [3].
Regarding `CCN(CC)C(=O)/C(C#N)=C/c1cc(O)c(O)c([N+](=O)[O-])c1`, the molecule was called inactive in [1] and in assay [3]. Further, the Potency entry in assay [2], in assay [15], in assay [5], in assay [6], in [7] and in [8] was “inactive” in each case. Besides, in assay [13], the Potency result is “inactive”. Moreover, the Potency is 29.8 µM (active) in [4] and 0.195 µM (active) in [12]. In addition, the max activation in assay [14] is -6.1%.
For `COC(=O)C1=C(C)NC(C)=C(C(=O)OC(C)(C)CN(C)CCC(c2ccccc2)c2ccccc2)C1c1cccc([N+](=O)[O-])c1` (stereo not given), the outcome in assay [1] and in assay [3] was inactive. The Potency was 16.8 µM (active) in assay [10]; 3.98 µM (active) in assay [14]; 4.36 µM (active) in assay [5]; 1.38 µM (active) in [6]; 2.45 µM (active) in [12]; 2.39 µM (active) in [8].
Regarding `CCO[Si](C)(CCCOCC1CO1)OCC` (stereo not given), the Potency entry in assay [9], in assay [2], in [10], in assay [4], in [5] and in assay [6] was “inactive” throughout. Also, in [8], the Potency result is “inactive”. In assay [3], the result was inactive. In addition, the Potency in assay [13] is 39.9 µM (active).
Consider `COc1ccc(N)c([N+](=O)[O-])c1`, for which the result in assay [1] and in [3] was inactive. Moreover, the Potency result in assay [2] and in assay [8] was “inactive” throughout. In addition, in [7], the Potency is 8.94 µM (active).
In the case of `CCN(CC)C(=O)N1CCN(C)CC1`, the Potency result in [9], in [2], in assay [10], in [4], in assay [15] and in assay [5] was “inactive” throughout. Besides, the Potency entry in [6], in [8] and in assay [13] was “inactive” throughout. In assay [3], the molecule was called inactive. The max activation in assay [14] is -2.03%.
As to `CNC1CCCN(c2c(F)cc3c(=O)c(C(=O)O)cn(C4CC4)c3c2OC)C1` (stereo not given), the Potency entry in [9], in assay [2], in [10], in [4], in assay [11] and in assay [15] was “inactive” in each case. Also, the Potency entry in assay [5], in [6], in [12], in assay [7] and in assay [13] was “inactive” each time. Also, the result in assay [3] was inactive. Further, in [14], the max activation was -1.63%.
In the case of `CCCCCCCCCCCCCC(=O)OCC(O)CO` (stereo not given), the Potency entry in assay [9], in [2], in [10], in assay [4], in [5] and in assay [8] was “inactive” in each case. Moreover, the Potency result in assay [13] is “inactive”. In addition, in assay [3], the molecule was classed as inactive. The Potency in [6] is 35.6 µM (active); in assay [7], 22.4 µM (active).
For `CC(=O)OCC(=O)[C@@]1(OC(C)=O)[C@@H](C)C[C@H]2[C@@H]3C[C@H](F)C4=CC(=O)C=C[C@]4(C)[C@@]3(F)[C@@H](O)C[C@@]21C`, the Potency entry in assay [9], in [2], in assay [10], in [4], in assay [5] and in assay [6] was “inactive” in each case. Also, the Potency entry in [7], in assay [8] and in assay [13] was “inactive” in each case. In assay [3], the molecule was classed as inactive.
For `Cc1cn([C@H]2C[C@H](F)[C@@H](CO)O2)c(=O)[nH]c1=O`, the Potency result in assay [9], in assay [2], in assay [10], in [4], in [11] and in assay [15] was “inactive” each time. Besides, the Potency result in [6], in assay [12], in assay [8] and in [13] was “inactive” throughout. Moreover, the max activation in assay [14] was -7.91%.
For `CC(C)c1ccc(C(=O)N=C(N)N)cc1S(C)(=O)=O`, the Potency result in assay [9], in assay [2], in assay [10], in assay [4], in assay [11] and in assay [6] was “inactive” in each case. For the same molecule, the Potency result in [12], in assay [8] and in assay [13] was “inactive” in each case. For the same molecule, the call in assay [3] was inactive. Moreover, in [7], the Potency is 44.4 µM (active).
Take `CCN(CC)CCOC(=O)C(c1ccccc1)c1ccccc1`: the result in assay [1] and in assay [3] was inactive. Moreover, the Potency entry in assay [2], in [4], in assay [11] and in assay [15] was “inactive” in each case. For the same molecule, in assay [14], the max activation was 0.131%. Moreover, the Potency in assay [5] was 2.75 µM (active); in assay [6], 21.9 µM (active); in assay [7], 15.5 µM (active); in [8], 2.68 µM (active).
In the case of `CC[C@H]1OC(=O)[C@H](C)[C@@H](O[C@H]2C[C@@](C)(OC)[C@@H](O)[C@H](C)O2)[C@H](C)[C@@H](O[C@@H]2O[C@H](C)C[C@H](N(C)C)[C@H]2O)[C@](C)(O)C[C@@H](C)C(=O)[C@H](C)[C@@H](O)[C@]1(C)O`, the Potency entry in assay [9], in assay [2], in assay [10], in [4], in assay [11] and in assay [15] was “inactive” throughout. The Potency result in assay [5], in [6] and in assay [7] was “inactive” throughout. Moreover, the outcome in [3] was inactive. The max activation in [14] was -0.703% and -0.253%. For the same molecule, the Potency in [13] was 3.45 µM (active).
